According to the supplement of paper PMC7765376:
In all, about 1,500 compounds were measured (“Excess HSA synergy score (sum over dose matrix of excess over highest single agent)”: median about 43, lowest 2% from about -900 on). Many of the other results were omitted from the sample, so the lowest values are more common in it than they were.

Test system: PEO-1
Test: Excess HSA synergy score (sum over dose matrix of excess over highest single agent) (score (summed % response)); higher = less synergy / more antagonism (negative = synergy)
Conditions: 72 h, read-out: viability/apoptosis luminescence (CellTiter-Glo or Caspase3-Glo / not stated per table)
[1] = matrix design: 6x6, 5-fold dilutions (primary screen)

Row | SMILES | Excess HSA synergy score [1] | Excess HSA synergy score (matrix design: 10x10, 9-step dilutions (confirmatory))
1 | CC(=O)NCCC(=O)N[C@@H](CCC(N)=O)C(=O)N[C@@H](CO)C(=O)N[C@@H](CCC(N)=O)C(=O)N[C@@H](CCC(N)=O)C(=O)N[C@H](C(=O)N[C@@H](Cc1ccccc1)C(=O)N[C@]1(C)CCCCCC/C=C\CCC[C@@](C)(C(=O)N[C@@H](CCC(N)=O)C(=O)N[C@@H](CC(N)=O)C(N)=O)NC(=O)[C@H](CC(C)C)NC(=O)[C@H](CC(C)C)NC(=O)[C@@H](CCCNC(=N)N)NC(=O)[C@H](Cc2c[nH]c3ccccc23)NC(=O)[C@H](CC(C)C)NC(=O)[C@H](CC(N)=O)NC1=O)[C@H](C)O + CC[C@H](NC(=O)[C@H](C)NC)C(=O)N1C[C@@H](O)C[C@H]1Cc1c(-c2[nH]c3cc(F)ccc3c2C[C@@H]2C[C@H](O)CN2C(=O)[C@H](CC)NC(=O)[C@H](C)NC)[nH]c2cc(F)ccc12 [Birinapant] | 168 | 
2 | Nc1ccc(C(=O)Nc2cccc(-c3nc(N4CCOCC4)c4oc5ncccc5c4n3)c2)cn1 + CC[C@H](NC(=O)[C@H](C)NC)C(=O)N1C[C@@H](O)C[C@H]1Cc1c(-c2[nH]c3cc(F)ccc3c2C[C@@H]2C[C@H](O)CN2C(=O)[C@H](CC)NC(=O)[C@H](C)NC)[nH]c2cc(F)ccc12 [Birinapant] | -134 | 
3 | CC(C)OC(=O)C1=CN(C(=O)c2ccc(F)c(F)c2)CC(C)(C)c2c1[nH]c1ccccc21 [Turofexorate isopropyl] + CC[C@H](NC(=O)[C@H](C)NC)C(=O)N1C[C@@H](O)C[C@H]1Cc1c(-c2[nH]c3cc(F)ccc3c2C[C@@H]2C[C@H](O)CN2C(=O)[C@H](CC)NC(=O)[C@H](C)NC)[nH]c2cc(F)ccc12 [Birinapant] | 99.9 | 
4 | CO[C@@]12[C@H](COC(N)=O)C3=C(C(=O)C(C)=C(N)C3=O)N1C[C@@H]1N[C@@H]12 [Mitomycin C] + CC[C@H](NC(=O)[C@H](C)NC)C(=O)N1C[C@@H](O)C[C@H]1Cc1c(-c2[nH]c3cc(F)ccc3c2C[C@@H]2C[C@H](O)CN2C(=O)[C@H](CC)NC(=O)[C@H](C)NC)[nH]c2cc(F)ccc12 [Birinapant] | -351 | -1240
5 | CCN1CCN(c2ccc(Nc3cc(N(C)C(=O)Nc4c(Cl)c(OC)cc(OC)c4Cl)ncn3)cc2)CC1 [Infigratinib] + CC[C@H](NC(=O)[C@H](C)NC)C(=O)N1C[C@@H](O)C[C@H]1Cc1c(-c2[nH]c3cc(F)ccc3c2C[C@@H]2C[C@H](O)CN2C(=O)[C@H](CC)NC(=O)[C@H](C)NC)[nH]c2cc(F)ccc12 [Birinapant] | -48.8 | 
6 | CCN1CCN(CC(=O)Nc2ccc(-c3cccc4c(=O)cc(N5CCOCC5)oc34)c3sc4ccccc4c23)CC1 + CC[C@H](NC(=O)[C@H](C)NC)C(=O)N1C[C@@H](O)C[C@H]1Cc1c(-c2[nH]c3cc(F)ccc3c2C[C@@H]2C[C@H](O)CN2C(=O)[C@H](CC)NC(=O)[C@H](C)NC)[nH]c2cc(F)ccc12 [Birinapant] | 32 | 
7 | CCOc1ccc(Cc2cc([C@@H]3O[C@H](CO)[C@@H](O)[C@H](O)[C@H]3O)ccc2Cl)cc1 [Dapagliflozin] + CC[C@H](NC(=O)[C@H](C)NC)C(=O)N1C[C@@H](O)C[C@H]1Cc1c(-c2[nH]c3cc(F)ccc3c2C[C@@H]2C[C@H](O)CN2C(=O)[C@H](CC)NC(=O)[C@H](C)NC)[nH]c2cc(F)ccc12 [Birinapant] | 212 | 
8 | COc1ccc(/C=C\c2cc(OC)c(OC)c(OC)c2)cc1NC(=O)[C@@H](N)CO [Ombrabulin] + CC[C@H](NC(=O)[C@H](C)NC)C(=O)N1C[C@@H](O)C[C@H]1Cc1c(-c2[nH]c3cc(F)ccc3c2C[C@@H]2C[C@H](O)CN2C(=O)[C@H](CC)NC(=O)[C@H](C)NC)[nH]c2cc(F)ccc12 [Birinapant] | -98.3 | 
9 | Cc1c(C(=O)Nc2ccc(N3C[C@@H](C)O[C@@H](C)C3)nc2)cccc1-c1ccc(OC(F)(F)F)cc1 [Sonidegib] + CC[C@H](NC(=O)[C@H](C)NC)C(=O)N1C[C@@H](O)C[C@H]1Cc1c(-c2[nH]c3cc(F)ccc3c2C[C@@H]2C[C@H](O)CN2C(=O)[C@H](CC)NC(=O)[C@H](C)NC)[nH]c2cc(F)ccc12 [Birinapant] | 68.2 | 
10 | Cc1ccc(CN2CCNCC2)cc1NC(=O)CNc1ccc(F)c(F)c1 + CC[C@H](NC(=O)[C@H](C)NC)C(=O)N1C[C@@H](O)C[C@H]1Cc1c(-c2[nH]c3cc(F)ccc3c2C[C@@H]2C[C@H](O)CN2C(=O)[C@H](CC)NC(=O)[C@H](C)NC)[nH]c2cc(F)ccc12 [Birinapant] | 191 | 
11 | OCCC#Cc1nc(-c2ccc(F)cc2)c(-c2ccncc2)n1CCCc1ccccc1 + CC[C@H](NC(=O)[C@H](C)NC)C(=O)N1C[C@@H](O)C[C@H]1Cc1c(-c2[nH]c3cc(F)ccc3c2C[C@@H]2C[C@H](O)CN2C(=O)[C@H](CC)NC(=O)[C@H](C)NC)[nH]c2cc(F)ccc12 [Birinapant] | 286 | 
12 | Cc1cc(O)c2c3c4c(cc(O)c13)C(C)(C)C(=O)c1c(O)cc(O)c(c1-4)C2=O [Resistomycin] + CC[C@H](NC(=O)[C@H](C)NC)C(=O)N1C[C@@H](O)C[C@H]1Cc1c(-c2[nH]c3cc(F)ccc3c2C[C@@H]2C[C@H](O)CN2C(=O)[C@H](CC)NC(=O)[C@H](C)NC)[nH]c2cc(F)ccc12 [Birinapant] | -31.1 | 
13 | COc1cc2c(cc1Cc1cccc(Cl)c1F)c(=O)c(C(=O)O)cn2[C@H](CO)C(C)C [Elvitegravir] + CC[C@H](NC(=O)[C@H](C)NC)C(=O)N1C[C@@H](O)C[C@H]1Cc1c(-c2[nH]c3cc(F)ccc3c2C[C@@H]2C[C@H](O)CN2C(=O)[C@H](CC)NC(=O)[C@H](C)NC)[nH]c2cc(F)ccc12 [Birinapant] | 326 | 
14 | c1ccc2c(-c3cnn4cc(-c5ccc(N6CCNCC6)cc5)cnc34)ccnc2c1 + CC[C@H](NC(=O)[C@H](C)NC)C(=O)N1C[C@@H](O)C[C@H]1Cc1c(-c2[nH]c3cc(F)ccc3c2C[C@@H]2C[C@H](O)CN2C(=O)[C@H](CC)NC(=O)[C@H](C)NC)[nH]c2cc(F)ccc12 [Birinapant] | -53.9 | 
